According to the supplement of paper PMC10849652:
About 7,900 targets were measured; listed, in parts, are those with a hit and a random draw of the rest. About 0.6% of all pairs of compound and target were hits. Unmarked numbers belong to inactive results.

Columns and labels:
Assay in all cases: log2 fold change, soluble protein after heating vs DMSO (PISA); higher = thermal stabilisation; K562 cells, 10 uM, 30 min; active = over 0.2 and 3.5 SD of the protein, either way, in both replicates (recomputed)
saracatinib = compound: CN1CCN(CCOc2cc(OC3CCOCC3)c3c(Nc4c(Cl)ccc5c4OCO5)ncnc3c2)CC1 [saracatinib]
Procedure, shortened: (§1)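 Quantification of soluble protein used TMTpro 16plex LC-MS/MS, with channel sums equalised. Samples were the supernatant after 21,000xg for 90 min of pooled aliquots from K562 cells (2×10^6 cells/mL) treated with 10 μM compound for 30 min, heated for 3 min over 48°C-58°C, and extracted in PBS with 0.5% NP-40 at 4°C. Values, from duplicates, describe thermal stability against control samples on a log2 fold-change scale.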

sotrastaurin = compound: CN1CCN(c2nc(C3=C(c4c[nH]c5ccccc45)C(=O)NC3=O)c3ccccc3n2)CC1 [sotrastaurin]
Procedure, shortened: as §1

alvocidib = compound: CN1CC[C@H](c2c(O)cc(O)c3c(=O)cc(-c4ccccc4Cl)oc23)[C@H](O)C1 [alvocidib]
Procedure, shortened: as §1

Tubastatin A = compound: CN1CCc2c(c3ccccc3n2Cc2ccc(C(=O)NO)cc2)C1 [Tubastatin A]
Procedure, shortened: as §1

[1] = compound: CNC(=O)C1=CC=CC=C1NC2=NC(=NC=C2Cl)NC3=C(C=C(C=C3)N4CCOCC4)OC
Procedure, shortened: as §1

defactinib = compound: CNC(=O)c1ccc(Nc2ncc(C(F)(F)F)c(NCc3nccnc3N(C)S(C)(=O)=O)n2)cc1 [defactinib]
Procedure, shortened: as §1

rucaparib = compound: CNCc1ccc(-c2[nH]c3cc(F)cc4c3c2CCNC4=O)cc1 [rucaparib]
Procedure, shortened: as §1

[2] = compound: CNc1nc(-c2ccc3c(N)n[nH]c3c2)cc(N2C[C@@H](C(=O)NC3CCCCC3)CC[C@H]2C)n1
Procedure, shortened: as §1

encorafenib = compound: COC(=O)N[C@@H](C)CNc1nccc(-c2cn(C(C)C)nc2-c2cc(Cl)cc(NS(C)(=O)=O)c2F)n1 [encorafenib]
Procedure, shortened: as §1

[3] = compound: COC(=O)[C@H](CCSC)NC(=O)C1=C(C=C(C=C1)NC[C@H](CS)N)C2=CC=CC=C2
Procedure, shortened: as §1

[4] = compound: COC1=CC=C(C=C1)CN2C=CC3=C2C=C(C=C3)C(=O)NO
Procedure, shortened: as §1

filanesib = compound: CON(C)C(=O)N1N=C(c2cc(F)ccc2F)S[C@@]1(CCCN)c1ccccc1 [filanesib]
Procedure, shortened: as §1

zotarolimus = compound: CO[C@H]1C[C@@H]2CC[C@@H](C)[C@@](O)(O2)C(=O)C(=O)N2CCCC[C@H]2C(=O)O[C@H]([C@H](C)C[C@@H]2CC[C@H](n3cnnn3)[C@H](OC)C2)CC(=O)[C@H](C)/C=C(\C)[C@@H](O)[C@@H](OC)C(=O)[C@H](C)C[C@H](C)/C=C/C=C/C=C/1C [zotarolimus]
Procedure, shortened: as §1

idasanutlin = compound: COc1cc(C(=O)O)ccc1NC(=O)[C@@H]1N[C@@H](CC(C)(C)C)[C@](C#N)(c2ccc(Cl)cc2F)[C@H]1c1cccc(Cl)c1F [idasanutlin]
Procedure, shortened: as §1

alisertib = compound: COc1cc(Nc2ncc3c(n2)-c2ccc(Cl)cc2C(c2c(F)cccc2OC)=NC3)ccc1C(=O)O [alisertib]
Procedure, shortened: as §1

[5] = compound: COc1cc2nc(-c3cc(F)ccc3O)nc(N[C@@H]3CNC[C@H]3C(C)(C)O)c2cc1OC
Procedure, shortened: as §1

gefitinib = compound: COc1cc2ncnc(Nc3ccc(F)c(Cl)c3)c2cc1OCCCN1CCOCC1 [gefitinib]
Procedure, shortened: as §1

[6] = compound: COc1cccc2cc(-c3nc([C@H]4CC[C@H](C(=O)O)CC4)n4ncnc(N)c34)[nH]c12
Procedure, shortened: as §1

lapatinib = compound: CS(=O)(=O)CCNCc1ccc(-c2ccc3ncnc(Nc4ccc(OCc5cccc(F)c5)c(Cl)c4)c3c2)o1 [lapatinib]
Procedure, shortened: as §1

pictilisib = compound: CS(=O)(=O)N1CCN(Cc2cc3nc(-c4cccc5[nH]ncc45)nc(N4CCOCC4)c3s2)CC1 [pictilisib]
Procedure, shortened: as §1

Chain of UniProt P49748 (P49748 whole entry, looked up): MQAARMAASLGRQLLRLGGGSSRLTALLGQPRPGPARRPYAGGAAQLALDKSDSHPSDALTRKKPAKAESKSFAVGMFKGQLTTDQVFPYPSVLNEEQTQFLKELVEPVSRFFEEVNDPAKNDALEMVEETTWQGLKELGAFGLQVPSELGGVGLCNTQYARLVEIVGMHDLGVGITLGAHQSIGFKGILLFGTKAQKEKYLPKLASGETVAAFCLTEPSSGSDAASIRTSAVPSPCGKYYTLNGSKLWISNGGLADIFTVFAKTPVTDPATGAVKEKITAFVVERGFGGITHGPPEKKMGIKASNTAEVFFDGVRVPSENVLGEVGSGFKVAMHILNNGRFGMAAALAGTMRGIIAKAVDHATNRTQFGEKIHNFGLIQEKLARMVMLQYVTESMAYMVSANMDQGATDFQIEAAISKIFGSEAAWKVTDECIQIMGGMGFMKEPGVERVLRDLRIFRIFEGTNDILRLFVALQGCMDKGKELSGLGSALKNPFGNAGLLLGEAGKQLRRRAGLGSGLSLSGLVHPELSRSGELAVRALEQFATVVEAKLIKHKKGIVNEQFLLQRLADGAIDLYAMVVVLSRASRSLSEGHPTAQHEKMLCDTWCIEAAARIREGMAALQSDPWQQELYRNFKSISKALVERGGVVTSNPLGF
Chain of UniProt P08758 (P08758 whole entry, looked up): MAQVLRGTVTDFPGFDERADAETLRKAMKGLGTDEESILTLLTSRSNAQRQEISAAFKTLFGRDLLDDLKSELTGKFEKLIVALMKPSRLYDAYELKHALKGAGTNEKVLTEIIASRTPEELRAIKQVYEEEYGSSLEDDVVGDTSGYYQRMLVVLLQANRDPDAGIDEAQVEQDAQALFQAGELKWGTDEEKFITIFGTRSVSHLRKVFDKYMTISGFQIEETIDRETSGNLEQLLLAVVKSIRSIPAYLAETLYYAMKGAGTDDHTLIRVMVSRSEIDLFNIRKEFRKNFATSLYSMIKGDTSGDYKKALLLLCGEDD
Chain of UniProt Q92560 (Q92560 whole entry, looked up): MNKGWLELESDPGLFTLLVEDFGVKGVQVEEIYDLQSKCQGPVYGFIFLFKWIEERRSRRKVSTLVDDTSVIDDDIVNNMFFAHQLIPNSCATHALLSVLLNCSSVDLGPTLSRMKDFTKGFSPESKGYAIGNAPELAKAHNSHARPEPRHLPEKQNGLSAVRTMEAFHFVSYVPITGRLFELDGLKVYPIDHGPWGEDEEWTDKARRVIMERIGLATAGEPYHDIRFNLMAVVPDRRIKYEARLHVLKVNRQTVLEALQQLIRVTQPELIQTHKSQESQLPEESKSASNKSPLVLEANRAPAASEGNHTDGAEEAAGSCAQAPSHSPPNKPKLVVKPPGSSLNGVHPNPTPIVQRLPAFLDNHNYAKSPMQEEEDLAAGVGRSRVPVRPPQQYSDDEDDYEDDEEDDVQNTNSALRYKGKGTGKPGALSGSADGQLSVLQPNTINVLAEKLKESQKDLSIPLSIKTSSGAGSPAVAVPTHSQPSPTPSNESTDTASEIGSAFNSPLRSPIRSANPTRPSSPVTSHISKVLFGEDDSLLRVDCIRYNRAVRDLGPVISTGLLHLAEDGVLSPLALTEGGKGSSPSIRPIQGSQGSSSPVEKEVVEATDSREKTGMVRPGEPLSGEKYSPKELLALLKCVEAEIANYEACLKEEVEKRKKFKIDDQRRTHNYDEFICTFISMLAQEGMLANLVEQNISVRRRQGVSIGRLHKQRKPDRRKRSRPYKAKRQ
Chain of UniProt Q86WA6 (Q86WA6 whole entry, looked up): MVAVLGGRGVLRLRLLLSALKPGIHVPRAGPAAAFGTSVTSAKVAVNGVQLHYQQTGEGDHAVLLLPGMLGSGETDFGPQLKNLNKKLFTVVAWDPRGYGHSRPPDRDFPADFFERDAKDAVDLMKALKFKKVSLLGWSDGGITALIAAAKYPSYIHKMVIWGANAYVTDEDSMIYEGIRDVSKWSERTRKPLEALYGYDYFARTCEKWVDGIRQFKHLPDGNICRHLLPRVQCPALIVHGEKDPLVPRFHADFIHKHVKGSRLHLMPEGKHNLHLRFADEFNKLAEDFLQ
Chain of UniProt O00170 (O00170 whole entry, looked up): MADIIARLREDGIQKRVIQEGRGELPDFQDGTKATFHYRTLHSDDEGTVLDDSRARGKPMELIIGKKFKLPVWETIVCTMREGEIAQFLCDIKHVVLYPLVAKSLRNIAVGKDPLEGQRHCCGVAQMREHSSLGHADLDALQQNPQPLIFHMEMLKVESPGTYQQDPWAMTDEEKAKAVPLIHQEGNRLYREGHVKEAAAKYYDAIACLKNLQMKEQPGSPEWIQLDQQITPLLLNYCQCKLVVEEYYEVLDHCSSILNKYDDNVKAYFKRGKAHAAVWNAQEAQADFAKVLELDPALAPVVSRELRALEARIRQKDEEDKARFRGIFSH
Chain of UniProt P53367 (P53367 whole entry, looked up): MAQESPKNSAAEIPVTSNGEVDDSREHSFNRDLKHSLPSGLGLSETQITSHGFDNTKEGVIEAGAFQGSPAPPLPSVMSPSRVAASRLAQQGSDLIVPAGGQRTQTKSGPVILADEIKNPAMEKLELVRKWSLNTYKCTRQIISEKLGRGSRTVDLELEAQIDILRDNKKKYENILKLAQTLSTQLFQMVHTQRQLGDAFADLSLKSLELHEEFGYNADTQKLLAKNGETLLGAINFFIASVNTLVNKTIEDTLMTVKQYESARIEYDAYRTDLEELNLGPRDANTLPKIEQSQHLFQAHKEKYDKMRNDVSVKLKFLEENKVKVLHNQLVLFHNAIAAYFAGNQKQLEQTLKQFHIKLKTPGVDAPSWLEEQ
Chain of UniProt Q66PJ3 (Q66PJ3 whole entry, looked up): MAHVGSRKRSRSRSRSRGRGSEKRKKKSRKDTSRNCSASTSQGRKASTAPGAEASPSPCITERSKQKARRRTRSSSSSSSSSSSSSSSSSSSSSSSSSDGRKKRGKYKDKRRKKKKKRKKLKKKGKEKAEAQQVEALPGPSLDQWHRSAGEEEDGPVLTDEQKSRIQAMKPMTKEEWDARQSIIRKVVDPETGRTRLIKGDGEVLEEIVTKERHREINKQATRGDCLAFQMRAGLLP
Chain of UniProt Q9Y6H3 (Q9Y6H3 whole entry, looked up): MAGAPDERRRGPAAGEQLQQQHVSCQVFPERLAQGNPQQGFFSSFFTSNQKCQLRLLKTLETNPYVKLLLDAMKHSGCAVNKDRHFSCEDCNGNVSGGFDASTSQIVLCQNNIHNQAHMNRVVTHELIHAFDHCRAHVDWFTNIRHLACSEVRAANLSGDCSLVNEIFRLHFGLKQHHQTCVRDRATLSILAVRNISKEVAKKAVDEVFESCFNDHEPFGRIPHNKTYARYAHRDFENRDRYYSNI
Chain of UniProt P31749 (P31749 whole entry, looked up): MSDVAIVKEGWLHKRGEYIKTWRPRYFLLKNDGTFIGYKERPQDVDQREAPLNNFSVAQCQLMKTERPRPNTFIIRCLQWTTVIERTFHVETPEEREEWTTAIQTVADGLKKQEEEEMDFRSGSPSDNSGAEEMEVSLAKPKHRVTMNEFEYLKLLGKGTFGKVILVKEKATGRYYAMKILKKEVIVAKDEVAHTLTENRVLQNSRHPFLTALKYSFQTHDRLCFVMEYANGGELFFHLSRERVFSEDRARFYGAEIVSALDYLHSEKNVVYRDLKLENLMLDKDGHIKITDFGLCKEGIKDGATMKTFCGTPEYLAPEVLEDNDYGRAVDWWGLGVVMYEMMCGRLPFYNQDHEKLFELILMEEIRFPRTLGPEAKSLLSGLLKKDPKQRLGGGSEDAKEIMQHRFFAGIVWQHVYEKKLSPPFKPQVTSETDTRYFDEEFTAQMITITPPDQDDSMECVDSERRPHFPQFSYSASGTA
Chain of UniProt P31939 (P31939 whole entry, looked up): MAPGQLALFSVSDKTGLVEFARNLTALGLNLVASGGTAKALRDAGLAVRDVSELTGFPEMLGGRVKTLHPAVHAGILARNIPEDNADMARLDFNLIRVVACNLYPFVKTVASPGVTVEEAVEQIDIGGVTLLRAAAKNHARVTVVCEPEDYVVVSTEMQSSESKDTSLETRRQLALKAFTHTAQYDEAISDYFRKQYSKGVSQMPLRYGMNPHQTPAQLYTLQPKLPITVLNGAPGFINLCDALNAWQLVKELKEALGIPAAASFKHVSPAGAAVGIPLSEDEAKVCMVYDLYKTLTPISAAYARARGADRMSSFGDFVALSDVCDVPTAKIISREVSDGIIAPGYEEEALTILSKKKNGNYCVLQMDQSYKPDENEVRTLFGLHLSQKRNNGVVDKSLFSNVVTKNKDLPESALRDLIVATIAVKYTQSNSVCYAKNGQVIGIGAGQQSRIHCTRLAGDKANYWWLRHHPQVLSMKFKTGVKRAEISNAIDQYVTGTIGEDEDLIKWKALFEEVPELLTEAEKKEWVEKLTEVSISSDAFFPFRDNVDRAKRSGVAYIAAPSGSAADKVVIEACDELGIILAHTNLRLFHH
Chain of UniProt Q14457 (Q14457 whole entry, looked up): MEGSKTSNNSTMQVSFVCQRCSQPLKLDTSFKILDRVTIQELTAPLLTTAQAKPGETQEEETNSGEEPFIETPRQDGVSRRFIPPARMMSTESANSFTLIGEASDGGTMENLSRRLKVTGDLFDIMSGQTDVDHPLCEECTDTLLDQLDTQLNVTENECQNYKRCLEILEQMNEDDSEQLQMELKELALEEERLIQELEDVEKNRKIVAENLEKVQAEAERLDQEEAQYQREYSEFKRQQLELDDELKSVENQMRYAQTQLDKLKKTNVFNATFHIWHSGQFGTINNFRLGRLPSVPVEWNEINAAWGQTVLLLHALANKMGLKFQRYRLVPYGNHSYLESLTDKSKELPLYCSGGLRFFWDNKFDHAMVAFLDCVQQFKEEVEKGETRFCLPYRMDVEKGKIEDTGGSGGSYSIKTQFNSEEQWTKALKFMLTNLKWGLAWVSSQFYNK
Chain of UniProt O00244 (O00244 whole entry, looked up): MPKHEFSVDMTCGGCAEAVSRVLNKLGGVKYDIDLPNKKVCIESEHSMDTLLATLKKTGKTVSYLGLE

Target | log2 fold change (saracatinib) | log2 fold change (sotrastaurin) | log2 fold change (alvocidib) | log2 fold change (Tubastatin A) | log2 fold change [1] | log2 fold change (defactinib) | log2 fold change (rucaparib) | log2 fold change [2] | log2 fold change (encorafenib) | log2 fold change [3] | log2 fold change [4] | log2 fold change (filanesib) | log2 fold change (zotarolimus) | log2 fold change (idasanutlin) | log2 fold change (alisertib) | log2 fold change [5] | log2 fold change (gefitinib) | log2 fold change [6] | log2 fold change (lapatinib) | log2 fold change (pictilisib)
ATP23 (UniProt Q9Y6H3) | 0.029 | 0.04 | -0.031 | -0.056 | 0.055 | 0.028 | 0.096 | 0.041 | 0.001 | 0.01 | 0.003 | -0.082 | 0.005 | 0.032 | -0.033 | -0.096 | -0.062 | 0.067 | 0.007 | 0.018
AIP (UniProt O00170) | 0.009 | -0.038 | -0.079 | 0.034 | 0.028 | -0.068 | -0.015 | -0.046 | 0.065 | -0.025 | 0.06 | -0.041 | 0.021 | -0.019 | -0.046 | 0.054 | -0.002 | -0.019 | -0.019 | 0.015
ATIC (UniProt P31939) | -0.013 | -0.001 | -0.064 | 0.008 | 0.087 | -0.059 | -0.05 | 0.044 | -0.011 | -0.028 | 0.047 | -0.039 | 0.046 | -0.03 | -0.092 | -0.027 | 0.114 | -0.008 | -0.001 | -0.008
ANK2 (UniProt Q01484) | 0.24 | 0.05 | -0.013 | -0.122 | 0.05 | -0.057 | -0.019 | -0.095 | -0.106 | -0.041 | -0.054 | -0.052 | -0.05 | 0.083 | -0.076 | -0.04 | -0.062 | 0.048 | -0.013 | 0.532 (active)
BECN1 (UniProt Q14457) | 0.013 | -0.038 | -0.262 | -0.065 | -0.029 | -0.054 | -0.014 | -0.013 | 0.001 | 0.018 | 0.094 | -0.005 | -0.142 | -0.159 | -0.081 | 0.117 | 0 | -0.045 | 0.008 | 0.086
ACADVL isoform 3 (UniProt P49748) | 0.027 | 0.056 | -0.031 | -0.028 | -0.022 | -0.011 | -0.007 | 0.008 | -0.021 | -0.001 | 0 | -0.069 | 0.019 | -0.04 | -0.031 | -0.089 | -0.019 | 0.025 | -0.12 | 0.093
ATOX1 (UniProt O00244) | -0.042 | -0.054 | -0.106 | 0.062 | 0.001 | -0.117 | -0.09 | -0.046 | 0.047 | -0.105 | 0.471 (active) | -0.122 | 0.113 | -0.096 | -0.062 | -0.388 | -0.036 | -0.07 | 0.314 | -0.015
ANXA5 (UniProt P08758) | -0.023 | -0.038 | -0.083 | -0.006 | 0.039 | -0.082 | -0.001 | 0.012 | 0.083 | -0.062 | 0.033 | -0.033 | 0.049 | -0.013 | -0.006 | 0.009 | 0.05 | -0.032 | 0.015 | -0.021
ARL6IP4 (UniProt Q66PJ3) | -0.026 | 0.023 | -0.024 | -0.024 | -0.05 | -0.038 | 0.01 | -0.002 | -0.059 | 0.016 | -0.025 | 0.023 | 0.014 | 0.172 | -0.053 | 0.002 | -0.039 | 0.05 | -0.023 | -0.007
ARFIP1 (UniProt P53367) | 0.043 | -0.037 | -0.031 | 0.047 | -0.351 (active) | -0.08 | -0.086 | 0.075 | -0.01 | 0.163 | 0.354 | -0.049 | -0.021 | 0.094 | 1.31 | 0.042 | -0.091 | -0.005 | -0.076 | -0.076
AKT1 (UniProt P31749) | -0.163 | -0.25 | -0.043 | 0.111 | 0.317 | -0.062 | 0.038 | -0.24 | -0.003 | -0.025 | -0.001 | 0.001 | 0.059 | -0.134 | -0.07 | 0.1 | 0.025 | -0.224 | 0.135 | 0.216
BAP1 (UniProt Q92560) | -0.091 | 0.089 | 0.053 | 0.042 | -0.1 | 0.09 | 0.037 | 0.061 | 0.014 | -0.017 | 0.032 | 0.111 | 0.046 | 0.164 | -0.112 | -0.006 | -0.055 | -0.024 | 0.119 | 0.062
BCCIP (UniProt Q9P287) | -0.132 | 0 | 0.065 | -0.045 | -0.013 | 0.072 | 0.165 | 0.02 | 0.076 | -0.049 | -0.022 | 0.06 | 0.031 | -0.048 | -0.086 | 0.033 | 0.036 | -0.024 | 0.01 | -0.024
ATG9A (UniProt Q7Z3C6) | 0.016 | -0.084 | -0.086 | 0.067 | -0.029 | -0.09 | -0.008 | -0.052 | 0.055 | -0.013 | 0.008 | -0.113 | -0.014 | -0.003 | 0.064 | -0.073 | 0.011 | -0.015 | -0.045 | 0.075
ALG11 (UniProt Q2TAA5) | 0.047 | 0.013 | -0.064 | -0.023 | -0.018 | -0.021 | -0.015 | -0.021 | 0.073 | -0.082 | -0.018 | -0.038 | 0.036 | -0.051 | -0.075 | -0.003 | 0.206 | 0.026 | 0.005 | 0.032
BPHL (UniProt Q86WA6) | 0.056 | 0.019 | -0.083 | -0.259 | 0.025 | -0.014 | 0.069 | 0.006 | -0.012 | -0.017 | -0.118 | -0.018 | 0.017 | -0.007 | 0.004 | 0.081 | 0.049 | -0.056 | -0.033 | 0.033
